Sampled rows, rich in hits. Any-hit rate of the full collection: about 0.54%.
TcdB GH inh = TcdB glycohydrolase inhibition | P18177 | inhibition, % at 9.99 µM | 350,000 tested, 0.24% active | TcdB glycohydrolase enzymatic assay, plate reader; in the data active means inhibition above about 10%
Vc quorum ag-1 = induces V. cholerae light production without autoinducers. AID 588436. activation, % at 18.7 µM. 350,000 tested, 0.16% active. V. cholerae BH1578 lux reporter, luminescence, 6 h; in the data active means activation mostly above about 9.7%, no sharp cut-off
FadD28 binding = inhibitors of Mycobacterium tuberculosis FadD28 bisubstrate binding; 360,000 tested, 0.22% active; inhibition, % at 12.5 µM; AID 588549; FadD28 bisubstrate probe binding, fluorescence polarization; in the data active means inhibition above about 8.5%, passing the limit was not always enough
BioA inh = BioA (M. tuberculosis) enzyme inhibition | purified M. tuberculosis BioA enzyme, plate reader | inhibition, % at 9.99 µM | 360,000 tested, 0.096% active; in the data active means inhibition above about 40%
Vc quorum ag-2 = induces V. cholerae light production without autoinducers; shares compounds with Vc quorum ag-1; V. cholerae BH1578 lux reporter, luminescence, 6 h; activation, % at 50 µM; 620 tested, under 10 active; AID 602243; call rule not given here
HeLa 24h tox = kills HeLa cells within 24 hours; HeLa viability, CellTiter-Glo ATP luminescence; activity change, negative = cytotoxicity, % at 35 µM; shares compounds with Vc quorum ag-1; 25 tested, under 10 active;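 active means signal drop with fitted half-maximal concentration at or below twice the highest valid dose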
Starred values were filed as active, the others as inactive; i = inactive; . = not tested or not shown; + = active, no number.

SMILES | TcdB GH inh | Vc quorum ag-1 | FadD28 binding | BioA inh | Vc quorum ag-2 | others
Cc1cccc(NC(=O)c2c(O)c3ccccc3n(C)c2=O)c1 | 0 | 70* | -1 | -2 | 0
Cc1ccc(C(=O)OCC(=O)Nc2ccc(N(C)C)cc2)cc1NC(=O)c1ccco1 | . | -1 | -4 | -1 | .
O=C(c1ccc2c(c1)OCO2)N(Cc1ccco1)C1(C(=O)NC2CCCCC2)CCCCC1 | . | 17* | 0 | -2 | 0
CCNC(=O)OCc1cn(-c2ccccc2)nn1 | 1 | + | -1 | . | i
O=C(CN1CCOCC1)Nc1cc(C(F)(F)F)ccc1Cl | 3 | 0 | -1 | -1 | .
Cc1cc(N2CCC(C)CC2)nc2ccc(N3C(=O)CCC3=O)cc12 | . | 12 | 1 | -1 | 2
CCC(=O)NCCc1nc(-c2ccccc2)no1 | 0 | 986* | -3 | 0 | 716
CO[C@@H]1CN(C)C(=O)c2cc(NC(=O)NC(C)C)ccc2OC[C@H](C)N(S(C)(=O)=O)C[C@H]1C | -2 | . | . | . | .
CCCc1cc(Nc2ccccc2)n2ncnc2n1 | -3 | 1 | -2 | 2 | .
CC(C)=CCN1CCN(CC#Cc2ccccc2)CC1CCO (configuration not stated) | 0 | 0 | -1 | -1 | .
Nc1ccc(NC(=O)c2ccc(C(=O)Nc3ccc(N)cc3)cc2)cc1 | 1 | 0 | 0 | 0 | .
C[C@@H]1CCCCO[C@H](CN(C)Cc2ccc(C(=O)O)cc2)[C@H](C)CN([C@H](C)CO)C(=O)c2cc(NS(=O)(=O)c3ccc(Cl)cc3)ccc2O1 | -1 | . | . | 1 | .
COc1ccc2c3c(n(C)c2c1)[C@@H](CO)N(C(=O)NC1CCCC1)CC31CCN(C)CC1 | 2 | . | . | . | .
CC(C)[C@H](C)NC(=O)N(C)C[C@@H]1OCc2ccccc2-c2ccccc2C(=O)N([C@@H](C)CO)C[C@H]1C | 0 | . | . | 4 | .
CCCN1C[C@@H](C)[C@H](OC)CN(C)C(=O)c2ccc(NC(=O)C3CC3)cc2OC[C@@H]1C | 0 | . | . | -1 | .
CCN1[C@H](C(=O)N(C)C)[C@@H](CO)[C@@H]2Cn3c(ccc(C4=CCCC4)c3=O)[C@@H]21 | . | . | . | -1 | .
Cc1ccc(S(=O)(=O)Oc2ccccc2C=C2C(=O)N(C)C(=O)N(C)C2=O)cc1 | 0 | i | 0 | 1 | .
Cc1ccc(CNc2nnnn2C)cc1 | 1 | 0 | 0 | -2 | .
CCCNC(=O)N1C[C@@H](O)COC[C@@H]2O[C@@H](CC(=O)N[C@H]3CCN(Cc4ccccc4)C3)CC[C@H]21 | 1 | . | . | -1 | .
CCn1nnnc1NCc1ccc(N2CCCC2)cc1 | . | . | -3 | 0 | i | HeLa 24h tox=13
Cc1ccc(C(=O)Nc2cccnc2Oc2ccc(Cl)cc2)cc1 | 6 | 0 | 0 | 0 | .
COc1ccc(-c2ccc(-c3nnc(Cc4ccc(OC)c(OC)c4)o3)cc2)cc1 | . | 14 | -4 | -1 | 0
COc1ccc(S(=O)(=O)N(C)C[C@H]2Oc3c(NC(=O)Nc4ccc5c(c4)OCO5)cccc3C(=O)N([C@@H](C)CO)C[C@H]2C)cc1 | 1 | . | . | 1 | .
Cc1ccc(C(=O)Nc2ccc(O)cc2C(=O)O)cc1 | . | i | -1 | -1 | .
O=C(NCCN1CCOCC1)c1cccc(NS(=O)(=O)c2ccc(Br)cc2)c1 | -1 | 23* | -1 | . | 14
SMILES | TcdB GH inh | Vc quorum ag-1 | FadD28 binding | BioA inh | Vc quorum ag-2 | others
Cc1cccc(N2CCN(C(=O)Cn3cccc3C(=O)c3ccccc3)CC2)c1C | . | 21 | 0 | . | 0
CO[C@H]1CN(C)C(=O)c2cc(NC(=O)Nc3ccccc3)ccc2OC[C@H](C)N(C(=O)CC2CC2)C[C@H]1C | . | . | . | -2 | .
CC1(C)Nc2ccc(O)cc2-c2c1ssc2=S | . | 25 | 1 | . | 0
CC(=O)c1cccc(NC(=O)CSc2nc(=O)n(CCCN3CCOCC3)c3c2CCC3)c1 | 0 | 31* | 0 | 6 | 7
CCc1c(C)nc2ncnn2c1Nc1ccc(C(C)=O)cc1 | . | i | 0 | 31 | .
COc1cc(/C=N/n2nnnc2N)ccc1O | . | 0 | -1 | 1 | .
COCc1nnc(NS(=O)(=O)c2ccc(Br)cc2)s1 | . | 28* | 0 | 1 | 0
CCC(=O)Nc1ccc2c(c1)C(=O)N(C)C[C@H](OC)[C@@H](C)CN(C(=O)c1ccccn1)[C@@H](C)CO2 | 0 | . | . | 0 | .
C#CCSc1nnc(-c2c[nH]c3ccccc23)n1C | 1 | 0 | 1 | -4 | .
Cc1cccc(N2CCN(C(=O)C34CC5CC(CC(C5)C3)C4)CC2)c1C | . | 22* | -1 | 1 | 1
Cc1ccc(NC(=S)N(CCN(C)C)Cc2cccs2)cc1 | -2 | 0 | -1 | . | .
COc1ccc(CCNC(=O)c2nnn(-c3ccc4c(c3)OCCO4)c2N)cc1OC | . | 7.6* | -3 | 0 | 1
Cc1cc(NC2CCCCC2)nc(-c2ccccc2O)n1 | . | 17* | -5 | 0 | 5
COc1ccc(C(=O)COC(=O)c2cccc(-n3cnnn3)c2)c(OC)c1 | -1 | 12 | 0 | -1 | 0
Cc1ccc(C(=O)COc2cc(C)nc3nncn23)cc1 | 2 | 923* | 0 | . | i
O=C(C[C@H]1CC[C@H]2NC[C@H](O)COC[C@@H]2O1)Nc1ccccc1 | -1 | . | . | -2 | .
CN(C)c1nc(N)ncc1-c1ccc(Oc2ccccc2)cc1 | 0 | 53* | 0 | 0 | 7
CCc1cc(C(=O)N2CCN(C(=O)c3ccccc3)CC2)sc1C | 1 | 14 | -3 | -1 | 0
CCN(CC1COc2ccccc2O1)C(=S)Nc1ccccc1 (configuration not stated) | . | 12 | -2 | 3 | 1
C[C@@H]1CN([C@@H](C)CO)C(=O)c2cc(C#CCN(C)C)cnc2O[C@@H]1CN(C)C(=O)c1cccnc1 | 0 | . | . | 0 | .
O=C(c1cn(-c2ccccc2)nc1-c1cccs1)N1CCOCC1 | . | 25* | 0 | 0 | 0
COc1ccc(NC(=O)N[C@@H]2CC[C@@H](CCNC(=O)c3ccccc3F)O[C@H]2CO)cc1 | 0 | . | . | 0 | .
O=S(=O)(Nc1ccc(-c2ccc3nncn3n2)cc1)c1ccc(Cl)s1 | 2 | 160* | -4 | . | 0
CCc1c(O)nc(SCC(=O)Nc2nc3ccccc3s2)n(-c2ccc(C)cc2)c1=O | -1 | -1 | -3 | -3 | .
Cc1nc(N2CCc3ccccc3C2)[nH]c(=O)c1Cc1ccccc1 | -1 | 1 | -1 | . | .
Cc1ccc2occ(C(c3nnnn3Cc3ccccc3)N3CCOCC3)c(=O)c2c1 (configuration not stated) | . | 25* | -1 | . | 1
O=C1c2ccccc2C(=O)c2c(NCCCN(CCO)CCO)cccc21 | 2 | 0 | 1 | . | .
COc1cc(NC(=O)c2ccccc2)c(OC)cc1NC(=O)CN1C(=O)N(C)C2(CCCCC2)C1=O | 1 | 14 | -2 | 0 | 1

Bioassay records as filed in PubChem.
